A selection: hits, their analogues and other compounds. The true share with any hit is near 2.3%.
M1 PAM parental: M1 PAM counterscreen hit in parental CHO-K1 cells; ATP EC20, Fluo-8 calcium fluorescence; 0% at ATP EC20, 100% at ATP max; activation, % at 3 µM; 360,000 tested, 0.02% active; AID 602247;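 active means activation above the run cutoff, the mean activation of all test compounds plus 3 SD, cut at about 40% in these data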;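 further: peak over basal fluorescence ratio in a 140 s read after ATP addition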
CHO-K1 Ca ag: counter-screen for M1 agonists: effect in parental CHO-K1 cells; activation, % at 3 µM; 360,000 tested, 0.48% active; AID 602248; Fluo-8 calcium fluorescence; scaled to maximal ATP response, vehicle zero; in the data active means activation above about 15%;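 further: untransfected CHO-K1 host cells lacking M1 receptor as counterscreen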
CHO-K1 Ca antag: nonselective inhibitor or artifact in parental CHO-K1 cells. 360,000 tested, 0.6% active. ATP-induced calcium, Fluo-8 fluorescence. inhibition, % at 3 µM;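 active means inhibition above a per-plate cutoff, the plate's mean sample inhibition plus 3 SD, cut at about 24% in these data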;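 further: 0% = DMSO plus EC80 ATP and 100% = DMSO alone without ATP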
M1 PAM: positive allosteric modulators of human M1 muscarinic receptor | AID 588819 | P11229 | activation, % at 3 µM | 360,000 tested, 0.088% active | CHO-K1 hM1, Fluo-8 calcium fluorescence, ACh EC20; 0% = ACh EC20, 100% = maximal ACh; in the data active means activation above about 19%, passing the limit was not always enough
Target sequence (P11229 whole entry, looked up): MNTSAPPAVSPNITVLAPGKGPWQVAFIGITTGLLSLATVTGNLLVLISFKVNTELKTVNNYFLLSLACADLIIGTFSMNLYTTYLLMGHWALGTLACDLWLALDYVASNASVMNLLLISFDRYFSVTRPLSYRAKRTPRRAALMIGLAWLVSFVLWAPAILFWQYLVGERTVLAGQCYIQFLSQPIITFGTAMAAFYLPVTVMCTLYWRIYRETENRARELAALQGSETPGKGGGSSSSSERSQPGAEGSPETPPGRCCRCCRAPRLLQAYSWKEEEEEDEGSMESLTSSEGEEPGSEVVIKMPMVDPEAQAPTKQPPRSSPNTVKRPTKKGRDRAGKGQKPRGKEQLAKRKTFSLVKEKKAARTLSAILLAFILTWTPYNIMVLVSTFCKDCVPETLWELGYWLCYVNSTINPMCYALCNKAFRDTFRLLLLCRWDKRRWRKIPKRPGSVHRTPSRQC
M1 antag: human CHRM1 antagonism | 360,000 tested, 1.3% active | CHO-K1 hM1, Fluo-8 calcium fluorescence, ACh EC80 antagonist | P11229 | inhibition, % at 3 µM;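 active means percent inhibition above its own plate's cutoff, namely the mean of that plate's compound wells plus 3 SD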;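 further: peak over basal fluorescence ratio during 140 s after agonist addition; 0% = ACh EC80 plus DMSO and 100% = DMSO alone without agonist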
M1 ag: agonists of human M1 muscarinic receptor; P11229; CHO-K1 hM1, Fluo-8 calcium fluorescence, agonist mode; 0% DMSO, 100% acetylcholine EC100; activation, % at 3 µM; 360,000 tested, 0.33% active;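 active means activation above the run's mean compound activation plus 3 SD, cut at about 16% in these data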;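 further: peak over basal fluorescence ratio within a 140 s kinetic read after compound addition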
An asterisk follows results filed as active; . = no result shown.

SMILES | M1 PAM parental | CHO-K1 Ca ag | CHO-K1 Ca antag | M1 PAM | M1 antag | M1 ag
CN(CC1COc2ccccc2O1)c1nc(-c2cccnc2)nc2ccccc12 (configuration not stated) | -4 | 3 | -4 | -13 | 30* | 0
COC(=O)C1=C(c2cccc(OCc3ccccc3)c2)C[C@@H]2CC[C@H]1N2C(=O)NCc1ccc2[nH]ccc2c1 | 7 | 1 | -12 | 9 | -1 | 0
Cc1ccc(-c2cc(-c3ccccc3)cc(-c3ccccc3)[n+]2-c2ccc(C(=O)O)cc2)cc1 | -1 | 0 | -14 | 15 | -7 | 0
O=C1NC(=O)C(=Cc2ccc(Sc3ccccc3)o2)C(=O)N1 | 1 | 1 | 0 | 4 | 0 | -5
O=C1NC(=O)N(c2ccc(Cl)cc2)C(=O)/C1=C\c1ccc(Sc2nc3ccccc3[nH]2)o1 | -16 | 8 | 29* | 1 | -1 | 11
CS(=O)(=O)c1ccc(C2=C(CNC(=O)c3ccc([N+](=O)[O-])cc3)[C@H]3CC[C@@H](C2)N3CCOc2ccccc2)cc1 | -10 | 0 | -1 | -19 | 23 | -11
C[n+]1c(-c2ccccc2)cc(CCCCc2cc(-c3ccccc3)[n+](C)c(-c3ccccc3)c2)cc1-c1ccccc1 | -1 | 0 | -6 | -19 | 55* | -5
O=Cc1c(C(=O)O)n(Cc2ccccc2F)c2ccccc12 | -10 | 1 | -17 | 4 | -2 | -3
O=C1Nc2ccc(Br)cc2C(c2ccc(Cl)cc2)=NC1O (configuration not stated) | 9 | 23* | 13 | 9 | 2 | 11
COC1/C=C/C=C(\C)Cc2cc(O)c(Cl)c(c2)N(C)C(=O)CC(OC(=O)C(C)C)C2(C)OC2C(C)C2CC1(O)NC(=O)O2 (configuration not stated) | 1 | 1 | -9 | 3 | -16 | 2
O=C(NCCN1CCC2(CC1)C(=O)NCN2c1cccc(F)c1)c1ccc2ccccc2c1 | -19 | 41* | 93* | . | . | .
O=c1c2ccccc2nc(-c2ccc([N+](=O)[O-])cc2)n1-c1ccccc1 | 16 | 0 | -7 | -1 | 7 | -5
COc1ccc(CNCCc2ccc(Cl)cc2Cl)cc1 | 25 | 1 | -10 | 7 | -12 | -5
CN(C(=O)Cc1ccc2c(c1)OCO2)C1CCCN(Cc2ccccc2F)C1 (configuration not stated) | 13 | 1 | 0 | -27 | 46* | -7
Clc1ccc2c(c1)C(c1ccccc1Cl)=NCc1nnc(N3CCN(CCOc4ccccc4)CC3)n1-2 | 64* | 11 | -15 | 10 | -1 | 1
C[C@]12CC[C@H](N)CC1=CCC1C2CC[C@@]2(C)C1CC[C@@H]2O (some centres not stated) | 19 | 2 | -13 | 1 | -5 | -6
CC(=O)N1CCN(Cc2ccc(Cl)nc2)CC1 | 9 | 1 | -6 | 28* | -2 | -3
O=C(NC1CCCCC1)N1Cc2ccccc2-n2nncc2C1 | 13 | 1 | -16 | 6 | -8 | 0
COC(=O)C1=C(c2ccc(Cl)c(C(F)(F)F)c2)C[C@@H]2CC[C@H]1N2C(=O)NCCO | 17 | 0 | -13 | -1 | 0 | -8
COc1ccccc1CN1CCCC(C(=O)c2ccccc2SC)C1 (configuration not stated) | 9 | 3 | 1 | -20 | 32 | -6
O=C(COC(=O)c1cc(Br)cc(Br)c1O)NC12CC3CC(CC(C3)C1)C2 | 14 | 0 | -4 | 7 | -10 | -5
COc1ccc(C(=O)C2CCCN(Cc3cccc(C)n3)C2)c(OC)c1 (configuration not stated) | 25 | 5 | -21 | -23 | 46* | -7
C[N+]1(C)C2CC[C@H]1CC(OC(=O)C(CO)c1ccccc1)C2 (some centres not stated) | -1 | 0 | 11 | -27 | 100* | -7
COC(=O)c1ccc(NC(=O)CSc2nc3ccc(N4C(=O)C5C6C=CC(C6)C5C4=O)cc3s2)cc1 (configuration not stated) | -9 | 9 | 14 | -25 | 44* | 3
CCOC(=O)C1(c2ccccc2)CCN(CCC(=O)Nc2cccc(Br)c2)CC1 | 1 | 11 | -8 | -15 | 20 | 2

Source: PubChem (The Scripps Research Institute Molecular Screening Center)
